“And” between values parts separate entries of the source, which are not always exact repeats. Equal values may be shown once. Inconclusive results are not listed. Where a call stands in place of a potency, no number is given. A structure can be active in one record and inactive in another. The source made the active and inactive calls. Calls follow the shape of the dose curve; as a rule, active = well fitted curve in the direction sought with a large enough effect in the repeat runs; inconclusive = weak or mixed curves; inactive = no such curve, though single readings can be large; an effect the other way counts as inactive or inconclusive.
Molecular target: Cytochrome P450 2C9 (Homo sapiens) (UniProt P11712)
Sequence (P11712 whole entry, looked up): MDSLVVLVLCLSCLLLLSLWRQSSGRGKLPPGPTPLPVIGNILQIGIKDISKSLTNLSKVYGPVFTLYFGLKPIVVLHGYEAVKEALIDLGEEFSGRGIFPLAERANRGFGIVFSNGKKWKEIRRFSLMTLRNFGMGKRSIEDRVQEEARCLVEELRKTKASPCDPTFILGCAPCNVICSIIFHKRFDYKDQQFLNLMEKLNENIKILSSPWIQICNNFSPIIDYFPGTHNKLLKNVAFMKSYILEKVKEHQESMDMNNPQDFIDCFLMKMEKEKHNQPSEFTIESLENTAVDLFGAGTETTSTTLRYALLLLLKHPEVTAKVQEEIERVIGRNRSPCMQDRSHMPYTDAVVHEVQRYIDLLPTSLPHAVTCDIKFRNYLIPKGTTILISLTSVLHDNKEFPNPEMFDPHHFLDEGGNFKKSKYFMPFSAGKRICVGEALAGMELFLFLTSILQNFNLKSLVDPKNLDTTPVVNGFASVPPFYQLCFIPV
Test: Cytochrome P450 Family 2 Subfamily C Member 9 (CYP2C9) small molecule antagonists: luciferase reporter qHTS assay (AID 1671198); also: potency is read from the fitted curve at half-maximal effect
Conditions: P450-Glo CYP2C9 enzyme assay, luciferin luminescence; series mostly up to 115 µM; activity change, negative = inhibition: at the top concentration
How it was run: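 CYP2C9 activity was measured with a P450-Glo proluciferin substrate. Enzyme–substrate mix was held with compound for 10 min at room temperature, then NADPH regeneration solution was added for 1 h at 37C. Luciferin product was read as luminescence.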
Also: nearly all actives have a fitted effect of over 50% in size.

[O-][Cl+2]([O-])O was tested. Which Potency did it give?
Its Potency is “inactive”.

How did the Potency turn out when Cc1ccc(N)cc1Cl was run?
The Potency was 32.1 µM (active) and 35.6 µM (active).

How did the “activity change, negative = inhibition” value turn out when C1CN2CCN1CC2 was run?
The value was -8.57% (inactive).

Cc1cc(-c2cc(C)c(N)c(C)c2)cc(C)c1N was tested. Which Potency did it give?
The Potency was 40 µM (active) and 22 µM (active).

NCC(O)c1ccc(O)cc1 (stereo not drawn) was tested. Which Potency did it give?
Its Potency is “inactive”.

How did the “activity change, negative = inhibition” value turn out when CNC(=O)Oc1ccccc1OC(C)C was run?
Its value is -12.9% (inactive).

Which “activity change, negative = inhibition” value does the source give for COC(=O)c1ccccc1C(=O)OC here?
The value was -2.37% (inactive).

For COC(=O)NC(=S)Nc1ccccc1NC(=S)NC(=O)OC, which Potency is on record?
Its Potency is 39.9 µM (active).

For CC(C#N)CCC#N (stereo not drawn), which Potency is on record?
The Potency was “inactive”.

For Nc1ccc(Oc2ccc(N)cc2)cc1, which Potency is on record?
Its Potency is 14.4 µM (active) and 8.94 µM (active).

How did the Potency turn out when CCCCCOC(=O)c1ccccc1C(=O)OCCCCC was run?
Its Potency is 28.2 µM (active) and 7.96 µM (active).

For O=Cc1cccc(Oc2ccccc2)c1, which Potency is on record?
Its Potency is 40.2 µM (active).

For CCCCCCCCCl, which “activity change, negative = inhibition” value is on record?
The value was -4.53% (inactive).

For O=c1ccc(=O)[nH][nH]1, which “activity change, negative = inhibition” value is on record?
The value was -1.97% (inactive).

Which “activity change, negative = inhibition” value does the source give for CCOP(OCC)OCC here?
The value was -23.5% (inactive).

With C1CC2OC2CC1C1CO1 (stereo not drawn) as the compound, how does the Potency read?
Its Potency is “inactive”.

Which “activity change, negative = inhibition” value does the source give for ClCCBr here?
Its value is -5.42% (inactive).

How did the Potency turn out when c1ccc(-c2ccccc2)cc1 was run?
The Potency was “inactive”.

Which Potency does the source give for O=[N+]([O-])c1ccc([As](=O)(O)O)cc1 here?
Its Potency is “inactive”.

Molecular target: Cytochrome P450 1A2 (Homo sapiens) (UniProt P05177)
Sequence (P05177 whole entry, looked up): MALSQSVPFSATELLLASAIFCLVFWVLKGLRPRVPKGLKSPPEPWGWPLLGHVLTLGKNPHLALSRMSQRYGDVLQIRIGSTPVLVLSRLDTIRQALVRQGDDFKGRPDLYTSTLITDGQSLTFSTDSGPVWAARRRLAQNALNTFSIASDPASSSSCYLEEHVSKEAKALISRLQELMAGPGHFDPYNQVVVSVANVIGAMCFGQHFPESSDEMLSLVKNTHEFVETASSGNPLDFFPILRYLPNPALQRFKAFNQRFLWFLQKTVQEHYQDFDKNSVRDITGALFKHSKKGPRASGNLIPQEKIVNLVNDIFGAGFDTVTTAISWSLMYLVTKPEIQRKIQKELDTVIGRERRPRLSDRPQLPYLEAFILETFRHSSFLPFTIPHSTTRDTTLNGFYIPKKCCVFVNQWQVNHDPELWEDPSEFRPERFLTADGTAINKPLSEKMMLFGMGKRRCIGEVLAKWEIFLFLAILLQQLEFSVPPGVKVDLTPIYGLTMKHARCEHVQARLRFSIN
Test: Cytochrome P450 Family 1 Subfamily A Member 2 (CYP1A2) small molecule antagonists: luciferase reporter qHTS assay (AID 1671199); also: potency is read from the fitted curve at half-maximal effect
Conditions: P450-Glo CYP1A2 enzyme, luciferin luminescence, 1 h; series mostly up to 115 µM; activity change, negative = inhibition: at the top concentration
How it was run: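 Luminescence readout (relative luminescence units) after luciferin detection reagent, 20 min RT. Preceded by 1 h room-temperature CYP1A2 reaction with NADPH regeneration solution following 10 min compound preincubation with enzyme and proluciferin substrate. Furafylline positive control.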

With [N-]=[N+]=[N-] as the compound, how does the Potency read?
Its Potency is 43.3 µM (active) and inactive.

CCOP(=S)(OCC)Oc1cnc2ccccc2n1 was tested. Which Potency did it give?
The Potency was “inactive and 2.24 µM (active)”.

CC(C)(C)OOC(C)(C)C was tested. Which “activity change, negative = inhibition” value did it give?
The value was -30.4% [at 53 µM] (inactive).

How did the “activity change, negative = inhibition” value turn out when CC(C)C1(C)N=C(c2nc3ccccc3cc2C(=O)O)NC1=O (stereo not drawn) was run?
The value was -9.66% (inactive).

With CCCCOC(=O)c1ccccc1C(=O)OCCCC as the compound, how does the Potency read?
The Potency was 5.03 µM (active) and 8.94 µM (active).

Which Potency does the source give for CC(C)(C)C(O)(CCc1ccc(Cl)cc1)Cn1cncn1 (stereo not drawn) here?
The Potency was 32.1 µM (active) and 28.3 µM (active).

For O=C(NC(=O)c1c(F)cccc1F)Nc1cc(Cl)c(OC(F)(F)C(F)C(F)(F)F)cc1Cl (stereo not drawn), which “activity change, negative = inhibition” value is on record?
The value was -15.7% [at 53 µM] (inactive).

How did the Potency turn out when CC(C)=C[C@@H]1[C@@H](C(=O)OCc2coc(Cc3ccccc3)c2)C1(C)C was run?
Its Potency is 27.5 µM (active).

For CCC12COCN1COC2, which Potency is on record?
The Potency was “inactive”.

For CC(C)OC(=O)Nc1cccc(Cl)c1, which Potency is on record?
The Potency was 9.89 µM (active) and 8.94 µM (active).

O=c1[nH]c(=O)[nH]c(=O)[nH]1 was tested. Which Potency did it give?
Its Potency is “inactive”.

Which Potency does the source give for CCc1cccc(C)c1N(C(=O)CCl)C(C)COC (stereo not drawn) here?
The Potency was 66.9 µM (active) and inactive.

For CCCN(CCC)c1c([N+](=O)[O-])cc(C(F)(F)F)cc1[N+](=O)[O-], which Potency is on record?
Its Potency is 20 µM (active).

With CCN(CC)CCO as the compound, how does the Potency read?
Its Potency is “inactive and 31.7 µM (active)”.

For CCC[CH2][Sn]([Cl])([Cl])[Cl], which Potency is on record?
The Potency was “inactive”.

How did the Potency turn out when C#CC(C)(C)NC(=O)c1cc(Cl)cc(Cl)c1 was run?
Its Potency is 5.07 µM (active) and 15.9 µM (active).

How did the Potency turn out when Nc1ccc(Br)cc1 was run?
Its Potency is 44.8 µM (active).

How did the Potency turn out when [O-][Cl+2]([O-])O was run?
Its Potency is “inactive”.

How did the Potency turn out when Cc1ccc(N)cc1Cl was run?
The Potency was 1.28 µM (active) and 1.59 µM (active).

How did the Potency turn out when C1CN2CCN1CC2 was run?
The Potency was “inactive”.

Which Potency does the source give for Cc1cc(-c2cc(C)c(N)c(C)c2)cc(C)c1N here?
Its Potency is 712 nM (active) and 311 nM (active).

How did the Potency turn out when NCC(O)c1ccc(O)cc1 (stereo not drawn) was run?
The Potency was “inactive”.

With CNC(=O)Oc1ccccc1OC(C)C as the compound, how does the Potency read?
Its Potency is 35.6 µM (active).

COC(=O)c1ccccc1C(=O)OC was tested. Which Potency did it give?
Its Potency is 31.9 µM (active) and 25.2 µM (active).

COC(=O)NC(=S)Nc1ccccc1NC(=S)NC(=O)OC was tested. Which Potency did it give?
Its Potency is 31.7 µM (active).

For CC(C#N)CCC#N (stereo not drawn), which Potency is on record?
Its Potency is “inactive”.

For Nc1ccc(Oc2ccc(N)cc2)cc1, which Potency is on record?
The Potency was “inactive”.

CCCCCOC(=O)c1ccccc1C(=O)OCCCCC was tested. Which Potency did it give?
Its Potency is 17.8 µM (active) and 8.94 µM (active).

How did the Potency turn out when O=Cc1cccc(Oc2ccccc2)c1 was run?
Its Potency is 35.9 µM (active) and inactive.

How did the Potency turn out when CCCCCCCCCl was run?
Its Potency is “inactive”.

Which “activity change, negative = inhibition” value does the source give for O=c1ccc(=O)[nH][nH]1 here?
Its value is -11% (inactive).

How did the Potency turn out when CCOP(OCC)OCC was run?
The Potency was “inactive”.

For C1CC2OC2CC1C1CO1 (stereo not drawn), which Potency is on record?
The Potency was “inactive”.

ClCCBr was tested. Which “activity change, negative = inhibition” value did it give?
Its value is -18.6% (inactive).

With c1ccc(-c2ccccc2)cc1 as the compound, how does the Potency read?
The Potency was “inactive”.

For O=[N+]([O-])c1ccc([As](=O)(O)O)cc1, which Potency is on record?
The Potency was “inactive”.

Molecular target: Voltage-gated inwardly rectifying potassium channel KCNH2 (Homo sapiens) (UniProt Q12809)
Sequence (Q12809 whole entry, looked up): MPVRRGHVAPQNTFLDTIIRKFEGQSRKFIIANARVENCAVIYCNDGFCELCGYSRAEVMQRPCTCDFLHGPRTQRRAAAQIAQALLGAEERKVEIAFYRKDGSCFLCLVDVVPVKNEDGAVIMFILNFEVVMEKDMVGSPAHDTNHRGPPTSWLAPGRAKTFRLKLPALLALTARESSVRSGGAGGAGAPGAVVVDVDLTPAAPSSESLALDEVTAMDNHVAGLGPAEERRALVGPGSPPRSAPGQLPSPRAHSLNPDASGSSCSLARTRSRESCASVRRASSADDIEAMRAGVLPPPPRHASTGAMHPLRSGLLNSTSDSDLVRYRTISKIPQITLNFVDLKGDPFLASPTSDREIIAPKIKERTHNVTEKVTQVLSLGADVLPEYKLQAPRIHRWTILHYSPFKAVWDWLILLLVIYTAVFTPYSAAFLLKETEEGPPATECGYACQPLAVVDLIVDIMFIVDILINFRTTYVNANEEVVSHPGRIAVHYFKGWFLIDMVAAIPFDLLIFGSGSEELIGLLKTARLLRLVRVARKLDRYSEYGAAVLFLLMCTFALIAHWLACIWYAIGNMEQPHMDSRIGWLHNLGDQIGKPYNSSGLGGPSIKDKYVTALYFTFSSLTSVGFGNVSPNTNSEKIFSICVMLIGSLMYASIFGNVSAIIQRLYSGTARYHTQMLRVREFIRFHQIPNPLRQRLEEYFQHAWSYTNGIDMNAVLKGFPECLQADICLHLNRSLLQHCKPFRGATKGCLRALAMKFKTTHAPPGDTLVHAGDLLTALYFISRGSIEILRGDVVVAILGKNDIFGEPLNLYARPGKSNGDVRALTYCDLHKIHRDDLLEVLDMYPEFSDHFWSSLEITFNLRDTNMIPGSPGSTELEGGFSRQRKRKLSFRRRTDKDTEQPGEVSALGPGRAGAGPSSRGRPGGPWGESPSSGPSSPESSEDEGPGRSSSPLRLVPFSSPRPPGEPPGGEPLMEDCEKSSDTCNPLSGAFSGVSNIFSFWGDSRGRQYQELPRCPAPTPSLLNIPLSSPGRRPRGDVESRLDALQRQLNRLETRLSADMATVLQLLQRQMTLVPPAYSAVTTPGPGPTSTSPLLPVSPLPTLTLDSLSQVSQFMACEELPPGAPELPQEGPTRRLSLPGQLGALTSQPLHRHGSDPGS
Test: Human Ether-a-go-go-Related Gene (hERG) channel small molecule antagonists: fluorescence cell-based qHTS assay (AID 1671200);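 also: hERG-expressing U2OS cells given a thallium stimulus after FluxOR II dye loading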
Conditions: hERG-U2OS cells, FluxOR thallium flux fluorescence; series mostly up to 76.8 µM; activity change, negative = inhibition: at the top concentration
How it was run: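 Measured: Tl+ flux via fluorescence (480/540 nm) in hERG-expressing U2OS cells after 1 h dye loading at room temperature.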

How did the Potency turn out when [N-]=[N+]=[N-] was run?
The Potency was “inactive”.

With CCOP(=S)(OCC)Oc1cnc2ccccc2n1 as the compound, how does the Potency read?
The Potency was “inactive”.

For CC(C)(C)OOC(C)(C)C, which Potency is on record?
The Potency was “inactive”.

For CC(C)C1(C)N=C(c2nc3ccccc3cc2C(=O)O)NC1=O (stereo not drawn), which Potency is on record?
Its Potency is “inactive”.

With CCCCOC(=O)c1ccccc1C(=O)OCCCC as the compound, how does the Potency read?
The Potency was “inactive”.

For CC(C)(C)C(O)(CCc1ccc(Cl)cc1)Cn1cncn1 (stereo not drawn), which “activity change, negative = inhibition” value is on record?
The value was -24.3% (inactive).

For O=C(NC(=O)c1c(F)cccc1F)Nc1cc(Cl)c(OC(F)(F)C(F)C(F)(F)F)cc1Cl (stereo not drawn), which Potency is on record?
The Potency was “inactive”.

Which Potency does the source give for CC(C)=C[C@@H]1[C@@H](C(=O)OCc2coc(Cc3ccccc3)c2)C1(C)C here?
Its Potency is “inactive”.

Which Potency does the source give for CCC12COCN1COC2 here?
Its Potency is “inactive”.

How did the Potency turn out when CC(C)OC(=O)Nc1cccc(Cl)c1 was run?
Its Potency is “inactive”.

For O=c1[nH]c(=O)[nH]c(=O)[nH]1, which Potency is on record?
Its Potency is “inactive”.

Which Potency does the source give for CCc1cccc(C)c1N(C(=O)CCl)C(C)COC (stereo not drawn) here?
Its Potency is “inactive”.

For CCN(CC)CCO, which Potency is on record?
The Potency was “inactive”.

With CCC[CH2][Sn]([Cl])([Cl])[Cl] as the compound, how does the Potency read?
Its Potency is “inactive”.

Which Potency does the source give for C#CC(C)(C)NC(=O)c1cc(Cl)cc(Cl)c1 here?
The Potency was “inactive”.

[O-][Cl+2]([O-])O was tested. Which Potency did it give?
The Potency was “inactive”.

How did the Potency turn out when Cc1ccc(N)cc1Cl was run?
The Potency was “inactive”.

For C1CN2CCN1CC2, which Potency is on record?
Its Potency is “inactive”.

How did the Potency turn out when Cc1cc(-c2cc(C)c(N)c(C)c2)cc(C)c1N was run?
Its Potency is “inactive”.

NCC(O)c1ccc(O)cc1 (stereo not drawn) was tested. Which Potency did it give?
Its Potency is “inactive”.

With CNC(=O)Oc1ccccc1OC(C)C as the compound, how does the Potency read?
Its Potency is “inactive”.

For COC(=O)c1ccccc1C(=O)OC, which Potency is on record?
The Potency was “inactive”.

With CC(C#N)CCC#N (stereo not drawn) as the compound, how does the Potency read?
The Potency was “inactive”.

Which Potency does the source give for Nc1ccc(Oc2ccc(N)cc2)cc1 here?
Its Potency is “inactive”.

CCCCCOC(=O)c1ccccc1C(=O)OCCCCC was tested. Which Potency did it give?
The Potency was “inactive”.

O=Cc1cccc(Oc2ccccc2)c1 was tested. Which “activity change, negative = inhibition” value did it give?
The value was -10.7% (inactive).

For CCCCCCCCCl, which Potency is on record?
The Potency was “inactive”.

How did the Potency turn out when O=c1ccc(=O)[nH][nH]1 was run?
The Potency was “inactive”.

Which Potency does the source give for CCOP(OCC)OCC here?
Its Potency is “inactive”.

How did the Potency turn out when C1CC2OC2CC1C1CO1 (stereo not drawn) was run?
Its Potency is “inactive”.

For ClCCBr, which Potency is on record?
Its Potency is “inactive”.

For c1ccc(-c2ccccc2)cc1, which “activity change, negative = inhibition” value is on record?
Its value is 5.54% (inactive).

For O=[N+]([O-])c1ccc([As](=O)(O)O)cc1, which Potency is on record?
Its Potency is “inactive”.

— PubChem BioAssay (Tox21)
